In PubChem BioAssay (NCATS):
Results filed as inconclusive are left out. Entries that show only a call come without a potency. Calls of active or inactive are those of the source. The call rests on the fitted dose curve; in most records, active means well fitted inhibition curve with a large enough effect; inconclusive means small, poorly fitted or top-dose-only effect; inactive means no such curve, though single readings can be large or run the other way.

Legend:
[1] = tested on: Zika virus NS2B-NS3 protease (unlinked complex); assay: Primary screen GU Rhodamine qHTS for Zika virus inhibitors: Unlinked NS2B-NS3 protease assay (AID 1347159); further: nearly all actives have a fitted effect of over 60% in size; further: potency means the concentration at half of the fitted maximal effect
Procedure, shortened: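 Percent inhibition came from the 15-min rise in Rhodamine110 fluorescence (1.5 microM substrate, ~15% conversion), normalized to no-inhibitor and no-enzyme wells and Hill-fitted. Unlinked protease, 25 nM, pH 8.0 Tris buffer; compounds up to 114 microM, 15-min preincubation.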

[2] = tested on: Zika virus NS2B-NS3 protease (linked construct); assay: Primary screen NINDS Rhodamine qHTS for Zika virus inhibitors (AID 1347160); further: nearly all actives have a fitted effect of over 55% in size
Procedure, shortened: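 Rhodamine110-peptide cleavage (1.5 µM substrate) by 25 nM linked NS2B-NS3 enzyme at pH 8.0 (Tris, Tween 20), after 15 min RT preincubation with compounds; 15-min fluorescence change normalized to controls and Hill-fitted.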

SMILES	Potency [1]	Potency [2]
Cc1cc2sc(NC(=O)Cc3ccccc3)nc2cc1Cl	inactive	inactive
C#CCCCn1cc(-c2cccc3c2N[C@H](C)CC(=O)N3)cn1	inactive	inactive
CC(=O)C1=CCC2C3CC=C4CC(O)CC(O)C4(C)C3C(O)CC12C (stereo not drawn)	inactive	inactive
COc1ccc(S(=O)(=O)Nc2c(C)cc(C)cc2C)cc1	inactive	inactive
C=C[C@@]12COC(=O)C(=C)[C@@H]1[C@@H](O)[C@H](C(=C)C(=O)OC)[C@@H](O)C2	inactive	inactive
COc1ccccc1N1CCN(CC[C@@](C)(C(=O)C2CCCCC2)c2ccccc2)CC1	inactive	inactive
CNCc1cc(-c2ccccc2F)n(S(=O)(=O)c2cccnc2)c1	inactive	inactive
CN(C)CCOc1cc(NS(=O)(=O)c2c(Cl)cc(C(F)(F)F)cc2Cl)ccc1Cl	5.62 µM (active)	inactive
C=C(C)[C@@H]1CC=C(COC(=O)NC(=O)c2ncn3c(=O)n(C)nnc23)CC1	inactive	inactive
